Experimental data taken from PubChem BioAssay (EPA / NIEHS).
Results filed as inconclusive are left out. Where a structure was tested more than once in an assay, its records may differ in their call. Calls of active or inactive are those of the source. Rule for the calls, unless noted: active = hit-call score of the fitted dose curve at least 0.9, where 1 is the maximum; inactive = score below 0.9.

Assays:
[1] = CCTE_Shafer_MEA_dev_firing_rate_mean: CCTE's Neural Network Formation Assay for Mean Firing Rate, Shafer Lab (AID 2284031)
Procedure, shortened: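 Primary rat cortical neurons on 48-well MEA plates, exposed from plating day 0 with dosing renewed on DIV 5 and 9. Mean well firing rate over active electrodes, recorded days 5, 7, 9, 12, summarised as trapezoidal AUC.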

[2] = CCTE_Shafer_MEA_dev_per_burst_spike_percent: CCTE's Neural Network Formation Assay for Percent of Spikes in a Burst, Shafer Lab (AID 2284032)
Procedure, shortened: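 Rat primary cortical neurons on 16-electrode MEA wells, dosed from plating day 0 for 12 days with renewal on DIV 5 and 9; spikes-in-bursts percentage averaged over bursting electrodes, collapsed as AUC across days 5, 7, 9, 12; loss direction versus DMSO.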

[3] = CCTE_Shafer_MEA_dev_active_electrodes_number: CCTE's Neural Network Formation Assay for Number of Active Electrodes, Shafer Lab (AID 2284040; active = hit-call score of the fitted dose curve at least 0.9, where 1 is the maximum)
Procedure, shortened: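 Primary rat cortical neurons on 16-electrode MEA wells, exposed from day 0 through day 12 with compound renewed at DIV 5 and 9 feeds. Active electrodes (mean firing ≥5 spikes/min) counted at DIV 5, 7, 9, 12; trapezoidal AUC across days, loss-of-signal versus DMSO.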

[4] = CCTE_Shafer_MEA_dev_burst_rate: CCTE's Neural Network Formation Assay for Burst Rate, Shafer Lab (AID 2284042)
Procedure, shortened: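 Primary rat cortical neurons on PEI-coated 48-well MEA plates (laminin added with cells at plating) (16 electrodes/well), exposed from plating to day 12, dosing renewed at DIV 5 and 9. Burst rate averaged over active electrodes, recorded DIV 5, 7, 9, 12, summarized as AUC; loss versus DMSO.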

[5] = CCTE_Shafer_MEA_dev_bursting_electrodes_number: CCTE's Neural Network Formation Assay for Number of Bursting Electrodes, Shafer Lab (AID 2284043; active = hit-call score of the fitted dose curve at least 0.9, where 1 is the maximum)
Procedure, shortened: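 Primary rat cortical neurons plated on 16-electrode MEA wells, exposed from day 0 with compound renewed at DIV 5 and 9. Electrodes bursting ≥1 burst per 2 min counted on days 5, 7, 9 and 12; trapezoidal AUC across days, fitted for loss versus DMSO.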

[6] = CCTE_Shafer_MEA_dev_per_burst_interspike_interval: CCTE's Neural Network Formation Assay for Burst Interspike Interval, Shafer Lab (AID 2284044);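 note: mean spike spacing inside bursts as AUC over recordings on days 5 7 9 12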
Procedure, shortened: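 Rat cortical primary cultures, 16 electrodes/well; compound from plating, renewed with full media change DIV 5 and 9. Spikes via adaptive detector; per-burst ISI well-mean over active bursting electrodes; AUC of DIV 5/7/9/12 recordings; loss-direction fit vs DMSO.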

[7] = CCTE_Shafer_MEA_dev_burst_duration_mean: CCTE's Neural Network Formation Assay for Mean Burst Duration, Shafer Lab (AID 2284045)
Procedure, shortened: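 Primary rat cortical neurons on 48-well 16-electrode MEA plates, exposed from day 0 with renewal at DIV 5 and 9; spontaneous activity recorded on days 5, 7, 9, 12. Well-mean burst duration across bursting electrodes, collapsed as trapezoidal AUC; DMSO baseline.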

[8] = CCTE_Shafer_MEA_dev_interburst_interval_mean: CCTE's Neural Network Formation Assay for Mean Interburst Interval, Shafer Lab (AID 2284046);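 note: well-mean interburst interval of bursting electrodes as AUC over four recording days; curve fitted for decrease in interburst interval relative to DMSO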
Procedure, shortened: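 Recordings on days 5, 7, 9 and 12 give well-mean interburst interval across actively bursting electrodes, summarized as area under the curve. Cultures: rat cortical neurons, continuous exposure from day 0, compound renewed at feeds; decrease analyzed versus DMSO.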

[9] = CCTE_Shafer_MEA_dev_inter_network_spike_interval_mean: CCTE's Neural Network Formation Assay for Mean Inter-network Spike Interval, Shafer Lab (AID 2284047)
Procedure, shortened: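 Primary rat cortical neurons on 16-electrode MEA wells, exposed from plating day 0 through DIV 12, compound renewed at DIV 5 and 9 media changes. Mean interval between network-spike peaks recorded DIV 5, 7, 9, 12; collapsed as trapezoidal AUC, fitted downward versus DMSO.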

[10] = CCTE_Shafer_MEA_dev_network_spike_number: CCTE's Neural Network Formation Assay for Number of Network Spikes, Shafer Lab (AID 2284048)
Procedure, shortened: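 Primary rat cortical neurons on PEI/laminin 48-well MEA plates, dosed from plating day 0 for 12 days, renewed at DIV 5 and 9. Network spike counts recorded DIV 5, 7, 9, 12, collapsed as trapezoidal AUC; DMSO baseline.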

[11] = CCTE_Shafer_MEA_dev_network_spike_peak: CCTE's Neural Network Formation Assay for Mean Number of Electrodes in Network Spike, Shafer Lab (AID 2284049)
Procedure, shortened: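 Network-spike peak electrode count from recordings on days 5, 7, 9 and 12 was combined as trapezoidal area under the curve. Rat cortical cultures were treated continuously from plating, with compound renewed at each feed (DIV 5, 9); fits versus DMSO.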

[12] = CCTE_Shafer_MEA_dev_spike_duration_mean: CCTE's Neural Network Formation Assay for Mean Spike Duration, Shafer Lab (AID 2284051);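 note: mean network spike duration pooled as area under curve over DIV 5 to 12 recordings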
Procedure, shortened: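 Primary rat cortical neurons on 16-electrode MEA wells (PEI-coated, laminin in plating drop), exposed from plating through DIV 12 with compound renewed at DIV 5 and 9. Mean network-spike duration recorded DIV 5, 7, 9, 12; trapezoidal AUC across days, DMSO baseline.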

[13] = CCTE_Shafer_MEA_dev_network_spike_duration_std: CCTE's Neural Network Formation Assay for Standard Deviation of Network Spike Duration, Shafer Lab (AID 2284052);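 note: area under curve of spike duration SD across recording days 5 to 12; hits are decreases in network spike duration SD versus DMSO vehicle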
Procedure, shortened: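 Primary rat cortical neurons on PEI-coated 16-electrode MEA wells, exposed from plating day 0 through day 12 with compound renewed at DIV 5 and 9. Network spike duration SD recorded on days 5, 7, 9, 12, collapsed as trapezoidal AUC; loss-of-signal fit versus DMSO.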

[14] = CCTE_Shafer_MEA_dev_per_network_spike_spike_number_mean: CCTE's Neural Network Formation Assay for Mean Number of Spikes in a Network Spike, Shafer Lab (AID 2284053)
Procedure, shortened: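 Primary rat cortical neurons on 48-well, 16-electrode MEA plates were exposed from plating to DIV 12, with dosing renewed on DIV 5 and 9. Spikes per network spike (0.05 s peak window) were recorded on DIV 5, 7, 9 and 12 and collapsed as trapezoidal AUC versus DMSO.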

[15] = CCTE_Shafer_MEA_dev_per_network_spike_spike_percent: CCTE's Neural Network Formation Assay for Percent of Spikes in a Network Spike, Shafer Lab (AID 2284054)
Procedure, shortened: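 Rat primary cortical neurons were grown on 48-well MEA plates (16 electrodes/well), exposed from plating day 0 through day 12, with treatment renewed on DIV 5 and 9. Percent of spikes within 0.05 s network-spike peaks was measured, summarised as AUC across days 5, 7, 9, 12.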

[16] = CCTE_Shafer_MEA_dev_LDH: CCTE's Lactate Dehydrogenase Assay for Cytotoxicity in the Neural Network Formation Assay, Shafer Lab (AID 2284068; active = hit-call score of the fitted dose curve at least 0.9, where 1 is the maximum;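 note: exposure for twelve days from plating with re-dosing on DIV 5 and 9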)
Procedure, shortened: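 Primary rat cortical neurons were plated on PEI/laminin MEA plates and exposed from day 0 for twelve days, with compound renewed at DIV 5 and 9. Cytotoxicity was determined by spectrophotometric LDH assay relative to DMSO.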

[17] = CCTE_Shafer_MEA_dev_AB: CCTE's Alamar Blue Assay for Cytotoxicity in the Neural Network Formation Assay, Shafer Lab (AID 2284083; active = hit-call score of the fitted dose curve at least 0.9, where 1 is the maximum;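 note: twelve days of exposure from plating with re-dosing on DIV 5 and 9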)
Procedure, shortened: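 Primary rat cortical neurons on PEI-coated 48-well MEA plates, 1.5 x 10^5 cells/well in laminin drop; compound exposure from day 0 of plating for twelve days, renewed at medium changes on DIV 5 and 9. Viability read as resazurin reduction by fluorescence, relative to DMSO.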

[18] = CCTE_Shafer_MEA_dev_mutual_information_norm: CCTE's Neural Network Formation Assay for Mutual Information Normalization, Shafer Lab (AID 2284091)
Procedure, shortened: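 Primary rat cortical neurons on PEI-coated 48-well MEA plates, 1.5 x 10^5 cells/well, exposed from day 0 through day 12 with re-dosing at DIV 5 and 9. Mutual information between electrodes recorded days 5, 7, 9, 12; trapezoidal AUC, loss-of-signal fit versus DMSO.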

[19] = CCTE_Shafer_MEA_dev_correlation_coefficient_mean: CCTE's Neural Network Formation Assay for Mean Correlation Coefficient, Shafer Lab (AID 2284093)
Procedure, shortened: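 Spontaneous activity recorded on days 5, 7, 9 and 12 post-plating; pairwise spike correlations are averaged across active electrodes and collapsed to an area-under-curve. Rat cortical cultures are dosed from plating through 12 days, with compound renewed at media changes.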

[20] = UKN2_HCS_IMR90_neural_migration: University of Konstanz (UKN) Leist Lab Neural Crest Cell Migration Assay in human induced IMR90 Pluripotent Stem Cells (UKN2) (AID 2284204); details: actives raise or lower the signal
Procedure, shortened: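 iPSC-derived IMR90 neural crest cells seeded around stoppers on PLO/laminin/fibronectin; migration started in N2-S medium with EGF/FGF, compounds added after 24 h for 24 h. Migration into cell-free area imaged after calcein-AM/Hoechst staining; bidirectional fit versus DMSO.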

[21] = IUF_NPC1b_proliferation_BrdU_72hr: Leibniz Research Institute for Environmental Medicine (IUF) 72-hour Neural Progenitor Cell Bromodeoxyuridine (BrdU) Proliferation Assay (NPC1b) (AID 2284207)
Procedure, shortened: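 BrdU luminescence ELISA quantified DNA synthesis over the last 16 h of a 72 h exposure, fitted against DMSO. Primary hNPC spheres from gestational week 16-19 cortex grown with EGF/FGF at 37C, pH 7.2-7.6.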

[22] = IUF_NPC1a_proliferation_area_72hr: Leibniz Research Institute for Environmental Medicine (IUF) 72-hour Neural Progenitor Cell Proliferation Area Assay (NPC1a) (AID 2284208)
Procedure, shortened: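 Read-out: increase in sphere area over 72 h by automated phase-contrast imaging, fitted in positive direction versus DMSO baseline. One hNPC sphere (0.25-0.35 mm) per well in EGF/FGF medium; growth-factor withdrawal served as positive control.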

[23] = IUF_NPC1_viability_72hr: Viability Assessment at 72 hours in the Leibniz Research Institute for Environmental Medicine (IUF) Neural Progenitor Cell Proliferation Assay (NPC1) (AID 2284209)
Procedure, shortened: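 Single spheres (0.25-0.35 mm) of human fetal cortex-derived neural progenitor cells were grown in proliferation medium with EGF and FGF at 37C and 5% CO2. They were exposed for 72 h without renewal, and viability was read by alamar blue resorufin fluorescence.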

[24] = CCTE_Mundy_HCI_Cortical_Synap_Neur_Matur_NeuriteSpotCountPerNeuriteLength: CCTE's Synaptogenesis and Neurite Maturation Assay in rat cortical cells for Neurite Spot Count per Neurite Length, Mundy Lab (AID 2284210)
Procedure, shortened: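 Rat primary cortical cultures, AraC added at DIV 5 to suppress glia; chemical exposure from DIV 7 to DIV 12. Fixed cells stained for MAP2 and synaptophysin plus Hoechst; synaptophysin puncta per neurite length quantified by high-content imaging, relative to DMSO.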

[25] = CCTE_Mundy_HCI_Cortical_NOG_NeuriteCount: CCTE's Neurite Outgrowth Assay in rat cortical cells for Neurite Count, Mundy Lab (AID 2284212);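 note: cells fixed about two days after chemical exposure began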
Procedure, shortened: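 Neurite number per cell from high-content imaging of betaIII-tubulin immunostaining, with Hoechst nuclear counterstain.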

Measured: AC50

CCCCCC=C(C)C(CC)CCO (stereo unspecified)
inactive: [1] | [2] | [3] | [4] | [5] | [6] | [7] | [8] | [9] | [10] | [11] | [12] | [13] | [14] | [15] | [16] | [17] | [18] | [19] | [20] | [21] | [22] | [23] | [24] | [25]
active: [15] 5 µM
